SW480 rerep – inducers of DNA re-replication in SW480 colon cancer cells; SW480 DNA re-replication, Hoechst DNA content imaging, 48 h; Potency, µM (series often up to 46.1 µM), for the others: at the top dose re-replication activation, hits mostly activators; 1.8% of 340,000 active; AID 624297; further: potency means the concentration at half of the fitted maximal effect; % of control where 0% means no effect; nearly all actives have a fitted effect of over 55% in size
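Quantitative HTS format with DMSO vehicle controls; 48 hr drug incubation at 37 C, then 40 min Hoechst staining and scanning imager measurement at 405 nm excitation.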
MCF10A rereplic – inducers of DNA re-replication in MCF 10A breast cells; AID 624296; 2.9% of 350,000 active; MCF 10A DNA re-replication, Hoechst nuclear intensity, 48 h; Potency, µM (doses to about 46.1 µM), inactives show top-dose activity, positive = re-replication, most hits filed as activators; further: potency means the concentration at half of the fitted maximal effect; % of control where 0% means no effect; nearly all actives have a fitted effect of over 50% in size
DT40 TDP1 CPT – growth inhibition of DT40 Tdp1-/-;hTDP1 cells with camptothecin (screen for TDP1 inhibitors). chicken DT40 Tdp1-/-;hTDP1 cells + 20 nM CPT, ATP luminescence, 48 h. Potency, µM (doses to about 46.2 µM), for inactives: at the top dose activity change, negative = growth inhibition, usual class: inhibitors. 12% of 420,000 active; further: potency means the concentration at half of the fitted maximal effect; on the % scale 0 is the no-effect control and ±100 the full control effect; nearly all actives have a fitted effect of over 55% in size
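Cell growth measured by CellTiter-Glo luminescence after a minimum 48 h, 37 C compound exposure with 20 nM CPT in Tdp1-knockout DT40 cells stably expressing hTDP1, seeded 400/well; qHTS titration format.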
TDP1 cell noCPT – qHTS for Inhibitors of human tyrosyl-DNA phosphodiesterase 1 (TDP1): qHTS in cells in absence of CPT | DT40 Tdp1-/- hTDP1 cells, no CPT, ATP luminescence, 48 h | Potency, µM (titrated, usually from 46.2 µM), for the others: at the top dose activity change, negative = growth inhibition, most hits filed as inhibitors | 15% of 420,000 active; further: potency means the concentration at half of the fitted maximal effect; on the % scale 0 is the no-effect control and ±100 the full control effect; nearly all actives have a fitted effect of over 55% in size
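Chicken DT40 Tdp1-/- cells stably complemented with human TDP1 were seeded at 400 cells/well with DMSO in place of 20 nM camptothecin. After compound pinning, cells grew at least 48 hr at 37 °C; viability read by CellTiter-Glo luminescence.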
IL-1B inflam inh – blocks inflammasome-driven IL-1 beta release. activity change, % at 57.5 µM. 4.7% of 360,000 active. THP-1 LPS/ATP IL-1B secretion, AlphaLISA, 16 h; stronger effect = lower value. AID 743279; in the data active means activity change below about -50%; inconclusive means mostly about -30% to -49%; further: on the % scale 0 is the no-effect control and ±100 the full control effect
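THP-1 cells pretreated 1 hr with compounds (up to 57.5 uM final), then stimulated with LPS (250 ng/mL final) plus ATP (1.25 mM final); secreted IL-1B measured by AlphaLISA after 16 hr, decreased signal indicating inhibition.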
BCR signal inh – blocks chronic active B-cell receptor signaling; ABC-DLBCL IkBa-CBG/CBR reporter, luminescence ratio, 4 h; Potency, µM (doses to about 46.1 µM), inactives show top-dose activity change, negative = inhibition, most hits filed as inhibitors; 0.05% of 340,000 active; active means well fitted inhibition curve with a large enough effect in the signal ratio, with a control signal flat, not every such curve was filed as active; inconclusive means small, poorly fitted or top-dose-only effect, or effect the other way, or a change in a side signal; the % refers to the signal ratio;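 further: potency means the concentration at half of the fitted maximal effect; plate controls were basal doxycycline-induced cells for no effect and cells given 10 µM MG132 for full effect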
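Cell line TMD8 (human ABC DLBCL), stably expressing tet-inducible CBG68-IkBa fusion and CBR; IMDM/0.5% FBS; cpd up to 46 uM; dox induction, 4 h, 37C/5% CO2; dual luminescence; green/red ratio; MG132 control.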
Numbers without * were called inactive; ? = inconclusive; / = no result given; [ ] = dose if it differs, or a comment. Only some compounds are listed: those with a hit (about 19% of all), similar ones and a draw of the others. Unless noted, the call rests on the fitted dose curve; in most records, active means well fitted curve in the direction sought with a large enough effect; inconclusive means small, poorly fitted or top-dose-only effect, or another doubt; inactive means no such curve, though single readings can be large; an effect the other way counts as inactive or inconclusive.

SMILES	SW480 rerep	MCF10A rereplic	DT40 TDP1 CPT	TDP1 cell noCPT	IL-1B inflam inh	BCR signal inh
COc1ccc(C(CC(=O)O)NC(=O)COc2cc(C)ccc2C)cc1OC (configuration not stated)	-5%	2%	0%	-5%	0	-10%
Cc1nc2cc(-c3ccccc3)nn2c(C)c1CCC(=O)NCc1cccc(Cl)c1	/	/	26µM*	?	/	/
Cc1ccc(C(=O)OCC(=O)NCc2ccc(Cl)cc2)s1	/	/	-40%	?	-3	/
COc1cccc2sc(=NC(=O)CS(=O)(=O)c3ccc(Cl)cc3)n(C)c12	-1%	-4%	7.3µM*	2.3µM*	49	4%
COc1ccc(OC)c(NC(=O)CSc2ccc3nnc(-c4ccccn4)n3n2)c1	?	1%	1%	11%	-13	-1%
CN1CCN(NC(=O)CN2C(=O)S/C(=C\c3c(Cl)cccc3Cl)C2=O)CC1	-4%	-8%	6%	-12%	-12	?
CCCCn1nnnc1C(c1ccnc2ccccc12)N1CCN(C/C=C/c2ccccc2)CC1 (configuration not stated)	/	/	21µM*	21µM*	-16	/
CCCNC(=O)c1onc(CSc2ccc(Cl)cc2)c1C(=O)NC(C)C	3%	8%	?	-13%	-2	7%
COc1ccc(S(=O)(=O)N2CCOCC2)cc1C(=O)NC1CCCCCC1	0%	-1%	-11%	?	-8	4%
CC(C)(C)Nc1c2ccccc2nc2ccccc12	23µM*	15µM*	21µM*	18µM*	-92*	2%
CC(=O)c1cc(CN2CCN(C(C)C)C(CCO)C2)cs1 (configuration not stated)	?	-22%	-2%	?	-20	-6%
CC(=O)N1c2ccccc2N=C(c2ccc(C(F)(F)F)cc2)C1C(=O)NC1CCCC1 (configuration not stated)	/	/	?	?	0	/
CCOc1ccc(C(C(=O)NCC2CCCO2)N(C(=O)c2snc(C(N)=O)c2N)c2ccccc2F)cc1 (configuration not stated)	23%	?	21µM*	?	-72*	-5%
CC(C)Cc1ccccc1O	/	/	/	/	/	-14%
O=C(NC(=S)N1CCN(C/C=C/c2ccccc2)CC1)c1ccc(Cl)nc1	3%	5%	23µM*	15µM*	37	13%
Cc1cc(C)cc(C(=O)N(CCc2ccccc2)C2CC3CCC(C2)N3C)c1 (configuration not stated)	?	?	?	?	-65*	1%
O=C(c1ccco1)n1nc(-c2cccnc2)nc1NCc1ccco1	-63%	-35%	?	23µM*	6	-8%
O=C(NC1CC1)c1cc2cc3ccccc3nc2s1	-3%	4%	23µM*	?	-1	?
Cc1cccc2cc(C#N)c(NCCCn3ccnc3)nc12	?	?	-4%	?	-26	?
Cc1ccc(CNC(=O)CN2C(=O)COc3ccc(S(=O)(=O)N4CCC(C)CC4)cc32)cc1	/	/	?	-29%	/	/
COc1ccc(N=C2NN=C(c3ccc4c(c3)OCCO4)CS2)cc1	13%[9.22 µM]	8%	21µM*	26µM*	?	?
CCOc1ccc(NC(=O)CC2C(=O)N(c3ccc(Cl)cc3)C(=O)N2Cc2cccs2)cc1 (configuration not stated)	/	/	?	13µM*	/	/
COc1cc(NC(=O)CSc2ccccc2)c(C(=O)O)cc1OC	/	0%	-14%	-13%	3	?
CCSc1ncc(/C=N/Nc2ccccc2)n1C	-2%	?	23µM*	16µM*	16	-1%
O=C(CN1CCN(c2ccc(O)cc2)CC1)Nc1cc(S(=O)(=O)N2CCCC2)ccc1Cl	?	11%	?	18µM*	-14	10%
SMILES	SW480 rerep	MCF10A rereplic	DT40 TDP1 CPT	TDP1 cell noCPT	IL-1B inflam inh	BCR signal inh
Cc1cc(C)cc(-n2c(SCC(N)=O)nc3c(oc4ccccc43)c2=O)c1	/	/	?	15µM*	/	/
O=C(NCc1ccccc1)c1cc(C2CCCCN2S(=O)(=O)c2cccs2)on1 (configuration not stated)	/	/	?	?	6	/
CCNS(=O)(=O)c1ccc(CCC(=O)N2CCN(c3cccc(Cl)c3)CC2)cc1	-5%	10%	?	23µM*	-51*	2%
O=C(CCl)N1N=C(c2ccco2)CC1c1ccco1 (configuration not stated)	21µM*	?	9.2µM*	13µM*	-99*	-13%
Clc1ccc(N=c2ssnc2Cl)cc1	?	?	10µM*	15µM*	-85*	?
COc1ccccc1C#CC1=CC(=O)C[C@H](c2ccc(F)cc2)C1	/	/	15µM*	16µM*	-58*	/
COc1ccc(CN2C(=O)C(CC(=O)NC3CCCCC3)CC(C(=O)N(C)C)=C2C)cc1 (configuration not stated)	/	/	?	-20%	9	/
CCOC(=O)c1nn(-c2ccc3c(c2)CCN3C(C)=O)cc1O	16%	15µM*	-14%	-20%	-23	?
Oc1c(Cl)cc(Cl)c2c1NCCC2	?	?	6.5µM*	10µM*	14	-21%
Cc1cc(OCC(=O)NCc2ccccn2)c2c(C)cc(=O)oc2c1	-1%	9%	7%	0%	9	-30%
Cc1cccc(C)c1NC(=O)COC(=O)c1ccc([N+](=O)[O-])o1	0%	2%	-4%	-17%	-2	0%
O=C(Nc1ccc([N+](=O)[O-])cc1)N1CCCCCC1	-2%	0%	-26%	8%	-1	6%
O=C(NNc1nc2c(F)cc(F)cc2s1)C1=COCCO1	-1%	1%	-13%	13%	23	5%
